# gsp ag – qHTS for Agonist of gsp, the Etiologic Mutation Responsible for Fibrous Dysplasia/McCune-Albright Syndrome: qHTS; gsp mutant cells, cAMP HTRF, 30 min; Potency, µM (highest dose often 76.9 µM), for inactives: at the highest dose activation (cAMP increase), actives largely listed as activators; 340,000 tested, 0.13% active; active means well fitted activation curve with a large enough effect; inconclusive means small, poorly fitted or top-dose-only effect, or another doubt; inactive means no such curve, though single readings can be large or run the other way; cell line not stated here;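 further: phosphodiesterase inhibitor Ro 20-1724 added with compounds to block cAMP breakdown; potency means the concentration at half of the fitted maximal effect; nearly all actives have a fitted effect of over 60% in size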
#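 Cells in DMEM/10% FBS with G418 were pretreated with compounds in DMSO plus […] (300 uM stock) for 30 min at 37C. cAMP was measured by HTRF (cAMP-d2 plus anti-cAMP antibody-K) after 30 min at room temperature.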
# RXFP1 agonist – qHTS Assay for Agonists of the Relaxin Receptor RXFP1; Relaxin receptor 1 (Homo sapiens), Q9HBX9; HEK293T-RXFP1 cAMP TR-FRET, 30 min; response scale: percent of porcine relaxin response, buffer zero; Potency, µM (series often up to 57.5 µM), for inactives: at the top dose activation, most hits filed as activators; 370,000 tested, 0.3% active; AID 2676, 2010; active means well fitted activation curve with a large enough effect; inconclusive means small, poorly fitted or top-dose-only effect; further: potency means the concentration at half of the fitted maximal effect; on the % scale 0 is the no-effect control and ±100 the full control effect; nearly all actives have a fitted effect of over 60% in size
# Target sequence (Q9HBX9 whole entry, looked up): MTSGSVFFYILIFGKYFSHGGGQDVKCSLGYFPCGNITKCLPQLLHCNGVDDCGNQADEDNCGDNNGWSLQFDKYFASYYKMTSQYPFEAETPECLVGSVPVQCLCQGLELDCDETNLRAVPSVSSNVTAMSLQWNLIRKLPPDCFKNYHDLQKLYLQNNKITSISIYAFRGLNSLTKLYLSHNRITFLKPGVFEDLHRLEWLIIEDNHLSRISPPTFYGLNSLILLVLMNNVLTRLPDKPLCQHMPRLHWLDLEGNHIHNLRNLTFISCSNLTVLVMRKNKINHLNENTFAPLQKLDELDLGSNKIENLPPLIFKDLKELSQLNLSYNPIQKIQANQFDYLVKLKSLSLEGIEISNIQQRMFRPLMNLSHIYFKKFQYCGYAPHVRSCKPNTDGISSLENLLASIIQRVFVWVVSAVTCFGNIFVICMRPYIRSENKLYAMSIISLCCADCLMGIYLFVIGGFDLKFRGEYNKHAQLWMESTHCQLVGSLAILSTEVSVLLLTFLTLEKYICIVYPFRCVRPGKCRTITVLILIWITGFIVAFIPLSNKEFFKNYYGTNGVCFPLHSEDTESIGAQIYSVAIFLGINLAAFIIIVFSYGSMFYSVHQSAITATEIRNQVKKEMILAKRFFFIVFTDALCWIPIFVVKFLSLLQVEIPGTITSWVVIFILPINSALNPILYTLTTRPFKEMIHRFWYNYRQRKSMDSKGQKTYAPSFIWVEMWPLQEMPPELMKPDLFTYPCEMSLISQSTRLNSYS
#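 Agonist response is measured as cAMP accumulation in an RXFP1-transfected HEK293T line under PDE4 inhibition. Values are scaled between buffer-only and 29 nM porcine relaxin, and EC50s come from standard Hill equation fits.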
# Coupling enz – qHTS Assay for Inhibitors of Fructose-1,6-bisphosphate Aldolase from Giardia Lamblia: Coupling assay counterscreen; AID 2472, 2010; coupling enzyme system counterscreen, AmpLite Red fluorescence; activity change, negative = inhibition, % at 58.2 µM, hits read low; 290,000 tested, 0.67% active; in the data active means activity change below about -30%; further: on the % scale 0 is the no-effect control and ±100 the full control effect
#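 Activity here indicates interference with the coupling reaction, not aldolase inhibition. Compounds at 57.5 uM final met coupling enzymes for 10 min at RT; substrate and AmpLite Red detection followed, with a 525/598 nm fluorescence read after 20 min.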
# RXFP1 antagonist – qHTS Assay for Antagonists of the Relaxin Receptor RXFP1; Relaxin receptor 1 (Homo sapiens), Q9HBX9; HEK293-RXFP1, relaxin-stimulated cAMP HTRF, 30 min; active compounds read low; activity change, negative = inhibition, % at 57.5 µM; 350,000 tested, 0.59% active; AID 1259400, 2018;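 active means activity change of -60% or lower, but not beyond a set lower limit; inconclusive means change between -60% and -40%, or beyond the set limit; inactive means change above -40%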; further: on the % scale 0 is the no-effect control and ±100 the full control effect
# gsp antag – qHTS for Antagonists of gsp, the Etiologic Mutation Responsible for Fibrous Dysplasia/McCune-Albright Syndrome: qHTS; gsp-mutant cells, cAMP HTRF, 30 min; Potency, µM (highest dose often 76.9 µM), for the others: at the top dose activity change, negative = inhibition, hits mostly inhibitors; 340,000 tested, 0.4% active; calls by dose curve; cell line not stated here;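 further: intracellular cAMP measured with PDE inhibitor Ro 20-1724 present during compound exposure; potency means the concentration at half of the fitted maximal effect; on the % scale 0 is the no-effect control and ±100 the full control effect; nearly all actives have a fitted effect of over 65% in size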
#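 Cells in G418 medium, seeded 16-24 h, 37C; buffer exchange to DPBS + 1 mM CaCl2, 0.5 mM MgCl2, 0.05% BSA; cpds in DMSO + […] (300 uM stock), 30 min 37C; HTRF cAMP detection.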
# Giardia killer – Small Molecules that selectively kill Giardia lamblia: qHTS | AID 540267, 2011 | activity change, % at 7.66 µM, hits read low | 340,000 tested, 0.15% active | Giardia lamblia trophozoite viability; in the data active means activity change below about -80%; inconclusive means between about -30% and that limit;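 further: parasites exposed to compound for two days anaerobically before the ATP read; on the % scale 0 is the no-effect control and ±100 the full control effect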
#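 ATP-content bioluminescence gauges trophozoite survival. Cells (100/well) receive compound and incubate anaerobically for 48 hrs at 37 deg C; detection reagent follows for 15-30 min at room temperature.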
# * hit, by the source's call; ? = inconclusive; . = no result given; ! = not active in a repeat; [ ] = another dose, or the depositor's remark. Hits are enriched below; roughly 1.6% of the tested compounds scored in any of these assays.
SMILES,gsp ag,RXFP1 agonist,Coupling enz,RXFP1 antagonist,gsp antag,Giardia killer
CC1CC=CC2C1C(=O)N(Cc1ccccc1)C2c1ccc2ccccc2c1 (stereo not given),.,.,1.3,.,.,2.3
Cc1ccc(C2(c3noc(CN4CCC(c5ccncc5)CC4)n3)CCCC2)cc1,-5.5%,0.3%,-7.1,-27.1,-33.1%,6.7
CNc1ccc(Br)cc(C(=O)/C=C/c2cccc(Cl)c2Cl)c1=O,?,-0.2%,-10.6,-3.0,-12.6%,-14.6
COC(=O)c1cc(S(N)(=O)=O)ccc1OC,.,.,.,-12.4,.,.
COc1ccc(N2C(=O)[C@@H]3[C@H](C2=O)[C@H]2c4ccccc4C=CN2[C@@H]3C(C)=O)cc1,1.9%,0.3%,-42.1*,9.6,3.4%,-21.8
COc1cccc(CN2CCN(C3CCN(c4ccccc4C)CC3)CC2CCO)c1 (stereo not given),-22.2%,-0.2%,-2.1,4.3,-4.3%,6.7
COc1ccc(-n2nc([N+](=O)[O-])c(=NCCCN3CCCC3=O)n2O)cc1,?,0.5%,-2.4,3.6,-6.5%,-85.4*
COc1ccccc1CC1S/C(=N/N=C/c2ccco2)NC1=O (stereo not given),-27.9%,-0.3%,1.3,6.3,28.2µM*,14.5
COc1ccc(/C=N/Nc2nnc(C)n2N)cc1OC,6.8%[15.4 µM],6.2%,-40.2*,-8.5,-0.1%,-2.2
Cc1cc(C(=O)COC(=O)c2ccc(O)cc2O)c(C)n1-c1ccc(OC(F)F)cc1,-16.2%,0.4%,.,?,-18.5%,-8.9
CC(=O)c1nnn(-c2nc(C#N)nc(N3CCOCC3)n2)c1C,.,.,.,.,.,-10.3
OC1(c2ccc(Cl)cc2)CCNCC1,.,.,.,-30.4,.,.
COc1cc(C=NNc2ccccc2)ccc1OC(=O)c1ccccc1,-0.5%,.,.,-0.4,.,.
O=C(NCC(c1ccc(Cl)cc1)N1CCCCC1)c1ccccc1F (stereo not given),.,6.5%,.,-10.8,.,.
O=C(O)c1cccc(Cn2c(Cl)c(/C=N/Nc3ccccc3)sc2=O)c1,-23.8%,-5.0%,15.7,-73.6*,-20.6%,5.9
O=C(COC(=O)CNS(=O)(=O)c1cc(C(F)(F)F)ccc1Cl)NC1CC1,26.2%,.,.,5.2,-3.7%,?
Cc1ccc(CC(=O)Nc2ccc(S(=O)(=O)Nc3nccc(C)n3)cc2)cc1,-15.4%,2.0%,6.4,-1.3,8.91µM*,?
CC1(C)Cc2c(sc3nc(-c4ccccc4)n(N)c(=O)c23)CO1,-20.7%,3.6%,.,1.8,1.4%,25.2
COc1ccccc1C1NC(c2ccc3c(c2)OCO3)=CC(c2cc(Cl)ccc2O)N1 (stereo not given),.,.,.,.,.,-10.3
Cc1[nH][nH]c(=O)c1C(c1ccc(Cl)cc1)c1c(C)[nH][nH]c1=O,-31.2%,-2.3%,-9.4,-79.9*,7.8%,-21.4
O=C(COc1cccnc1[N+](=O)[O-])Nc1ccc2c(c1)OC(F)(F)O2,-9.1%,3.5%,0.7,8.4,-1.4%,-84.1*
CC(=O)Oc1c(I)cc(I)cc1C(=O)Nc1ccc(Cl)cc1,6.6%[15.4 µM],4.2%,.,-96.5*,35.5µM*,-6.2
Cn1c(=O)c2c(ncn2CC(=O)NC2CCCCC2)n(C)c1=O,12.6µM*,15.8µM*,1.2,4.1,13.5%,31.9
CCC(C)NC(=O)Nc1ccc(Br)cc1 (stereo not given),-24.1%,-0.9%,-1.3,-4.4,-4.9%,-8.4
CN(C)S(=O)(=O)c1ccc(=S)[nH]c1,5.0%,-0.5%,-2.8,-2.9,-1.3%,32.3
SMILES,gsp ag,RXFP1 agonist,Coupling enz,RXFP1 antagonist,gsp antag,Giardia killer
CCCNC(=S)Nc1ccc2nc(-c3ccccn3)c(-c3ccccn3)nc2c1,-2.0%,7.8%,-53.9*,-1.0,7.0%,-3.1
Cc1nc2c(cc(Oc3ccc(S(=O)(=O)N4CCOCC4)cn3)c3ccsc32)s1,28.7%,2.9%,-40.4*,0.1,-4.6%,-7.6
CN(C)S(=O)(=O)c1cccc(COC(=O)c2ccc(Cl)cc2O)c1,16.8%,-2.0%,0.1,5.8,?,8.9
COc1ccc(S(=O)(=O)N2CCC(C(=O)NCCC(=O)NCc3ccncc3)CC2)cc1,-1.6%,1.8%,.,5.4,21.7%,6.7
COc1ccc2nc3cccc(OC)c3nc2c1,14.1%,9.6%,-39.2*,-2.0,-20.7%,-8.2
Cc1nc(-c2ccccc2)[nH]c(=O)c1Oc1ccc(Cl)cc1Cl,-0.1%,2.1%,2.4,1.6,-10.1%,-10.6
CC(C)(C)C(=O)Nc1ccc(NC(=O)c2ccco2)nc1,34.8%,0.5%,1.0,15.2,-2.9%,-94.0*
CCCn1c(=O)c2sccc2n2c(CCCC(=O)NCCc3ccc(Cl)cc3)nnc12,.,13.0%,.,7.4,.,.
COc1cc2c(c(OC)c1OC)-c1ccc(OC)c(=O)cc1[C@@H](NC=O)CC2,.,.,-5.6,.,.,.
O=C(Nc1nc2ccc(F)cc2s1)c1nc(S(=O)(=O)Cc2ccccc2)ncc1Cl,.,0.1%,.,.,.,.
C=CCOc1ccc(Br)cc1CNCCCN1CCOCC1,-44.8%,1.5%,2.2,11.6,3.4%,9.2
COc1ccc(CCNC(=O)Cn2c(=O)n(-c3cc(F)ccc3F)c(=O)c3sccc32)cc1OC,-27.9%,2.7%,-0.3,-15.1,31.6µM*,9.5
CC(=O)C1=C(c2ccc(Cl)c(Cl)c2)N(C(C)=O)n2c(C)nnc2S1,.,5.1%,.,-84.4*,.,.
Cc1ccc(C(=O)COC(=O)c2cccc(NC(=O)c3ccc([N+](=O)[O-])cc3[N+](=O)[O-])c2)cc1,-0.1%,-0.7%,2.5,-3.6,0.3%,-100.7*
CC[N+](C)(CC)CC(=O)Nc1c(C)cccc1C,.,.,1.0,.,.,.
O=C(OCN1C(=O)c2ccccc2C1=O)c1cc(S(=O)(=O)N2CCOCC2)ccc1F,3.16µM*,?,.,9.2,-0.7%,-5.3
CC#CC(=O)Nc1cc2c(Nc3ccc(F)c(Cl)c3)ncnc2cn1,.,.,-44.1*,.,.,.
S=C(Nc1ccccc1)Nc1ccc2cn[nH]c2c1,-21.1%,1.1%,-38.9*,-3.5,-1.0%,-1.8
COc1c2c(nc3occc13)C(CC=C(C)C)(OC)C(=O)C=C2 (stereo not given),-3.5%[15.4 µM],-0.4%,1.5,-62.5*,-3.6%,-9.2
COC(=O)c1sc(NC(=S)NC(=O)c2ccccc2F)nc1C,?,35.5µM*,6.8,-4.1,-6.3%,0.1
CC(=O)c1ccc(NC(=O)CN2CCN(c3ncccn3)CC2)cc1,15.7%,2.3%,-54.8*,-7.4,10.1%,-1.8
NC(=NCCc1c[nH]c2ccccc12)NS(=O)(=O)c1ccc2ccccc2c1,-3.6%,0.9%,-36.4*,16.8,-7.0%,-3.2
